An excerpt weighted towards active compounds, which were near 9% of everything screened.
ALDH1A1 inh: blocks purified human ALDH1A1 activity | 220,000 tested, 7.3% active | AID 1030 | P00352 | Purified ALDH1A1, NADH fluorescence, propionaldehyde substrate | Potency, µM (titrated, usually from 75.3 µM), for the others: at the top dose activity, negative = inhibition, actives largely listed as inhibitors;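 also: potency is read from the fitted curve at half-maximal effect; plate controls were no enzyme wells and a reference inhibitor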
IMPase inh: IMPase inhibition in cells. 120,000 tested, under 10 active. CHO-M1 cells, IP1 accumulation, HTRF TR-FRET ratio. inhibition (IP1 accumulation), % at 46.1 µM; active = well fitted curve in the direction sought with a large enough effect in the signal ratio, not every such curve was filed as active; inconclusive = small, poorly fitted or top-dose-only effect, or a change in a side signal; inactive = no such curve, though single readings can be large or run the other way; the % refers to the signal ratio;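 also: cells stimulated with carbachol in lithium chloride buffer; plate controls were DMSO basal wells for no effect and reference inhibitor wells for full effect; higher means more IMPase inhibition seen as more IP1 and lower FRET ratio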
Target sequence (P97697 whole entry, looked up): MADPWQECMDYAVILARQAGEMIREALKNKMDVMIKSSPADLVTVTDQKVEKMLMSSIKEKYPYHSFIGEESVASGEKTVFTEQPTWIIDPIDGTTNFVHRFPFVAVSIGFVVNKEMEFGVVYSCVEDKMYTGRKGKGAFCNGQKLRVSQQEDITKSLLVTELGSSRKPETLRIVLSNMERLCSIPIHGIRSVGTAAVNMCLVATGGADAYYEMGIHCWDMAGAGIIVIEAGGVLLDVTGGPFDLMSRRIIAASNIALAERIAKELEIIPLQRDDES
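The IP-One HTRF competitive assay in carbachol-stimulated CHO-M1 cells quantifies cellular IP1. Compounds spanned up to 46 uM final, and activity is expressed as AC50 from concentration-response fits of the ratio and donor data.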
HPGD block: inhibitors of human 15-hydroxyprostaglandin dehydrogenase (HPGD) | P15428 | purified HPGD, NADH fluorescence kinetic, PGE2 substrate | Potency, µM, for the others: at the top dose activity change, negative = inhibition, most hits filed as inhibitors | 150,000 tested, 4.3% active | AID 894; also: potency is read from the fitted curve at half-maximal effect
Target sequence (P15428 whole entry, looked up): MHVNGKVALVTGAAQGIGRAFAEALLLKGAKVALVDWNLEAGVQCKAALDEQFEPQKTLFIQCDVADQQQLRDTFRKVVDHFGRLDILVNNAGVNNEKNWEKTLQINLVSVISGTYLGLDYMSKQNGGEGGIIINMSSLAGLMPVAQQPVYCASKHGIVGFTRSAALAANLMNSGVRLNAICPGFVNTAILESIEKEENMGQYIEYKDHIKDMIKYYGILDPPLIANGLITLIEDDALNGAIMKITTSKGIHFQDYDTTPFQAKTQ
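20 nM HPGD preincubated 15 min at room temperature with compound in 50 mM Tris-HCl pH 8, 0.01% Tween 20. Started with 1 mM NAD+ and 30 uM prostaglandin E2; NADH fluorescence (360/450 nm) read 5 times over 30-s intervals, last minus first.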
Numbers without * were called inactive; u = inconclusive; x = not tested or not shown; [ ] = another dose, or the depositor's remark. Unless noted, calls follow the shape of the dose curve; as a rule, active = well fitted inhibition curve with a large enough effect (not every such curve was filed as active); inconclusive = small, poorly fitted or top-dose-only effect, or another doubt; inactive = no such curve, though single readings can be large or run the other way. Unless noted, % is scaled to controls: 0 for no effect and ±100 for the full control effect.

SMILES	ALDH1A1 inh	IMPase inh	HPGD block
COC(=O)c1cc2ccccn2c2c(C(=O)OC)c(C(=O)OC)cc1-2	2%	23	-20%
COc1ccc(C(=O)Nc2ccc(S(=O)(=O)Nc3onc(C)c3C)cc2)cc1	-2%	-6	-31%
COc1ccc2cc(C)c3nnc(SCC(=O)Nc4nc(-c5ccc(F)cc5)cs4)n3c2c1	7%	x	-20%
COc1ccc(COC(=O)N/N=C2/C[C@@H](O)[C@@H](O)[C@@H]3[C@@H]4C(=O)N([C@@H](C)c5ccccc5)C(=O)[C@H]4CC[C@H]23)cc1	4%[13.5 µM]	x	x
CC(C)C(OC(=O)c1ccco1)C(=O)NCc1ccccc1 (stereo not given)	0%	6	13µM*
CCOC(=O)c1c(C)n(-c2ccc(C)cc2)c2c(C(C(C)=O)C(=O)O)c(Br)c(O)c(O)c12 (stereo not given)	u	6	18µM*
Cc1ccc(Cl)cc1Nc1nc(-c2sc(NC(=O)c3cccc(Cl)c3)nc2C)cs1	u	1	-19%
COC(=O)CNC(c1ccccc1)c1cc(Br)ccc1NC(=O)c1ccccc1 (stereo not given)	x	0	x
CCC1CSC(Nc2ccc(C(=O)/C=C/c3ccc(Br)cc3)cc2)=N1 (stereo not given)	2%	x	u
CCc1ccc(NC(=O)CCN2C(=O)c3cccnc3C2=O)cc1	-4%	1	-7%
CN(C)c1ccc(CNc2ncn[nH]2)cc1	-1%	x	x
COC(=O)C1=C(C(=O)OC)[C@@H]2Nc3ccccc3[C@@]23C[C@@H](C(=O)OC)N(S(=O)(=O)c2ccc4c(c2)OCCN4C)C3=N1	3%[13.5 µM]	x	-2%
COc1ccc(N2C(=O)CC(N3CCN(c4nc5ccccc5s4)CC3)C2=O)cc1 (stereo not given)	25µM*	u	-8%
O=C(O)c1ccccc1C(=O)Nc1ccccc1	u	-12	-16%
CCOC(=O)c1ccc(NC(=S)NNC(=O)COC)cc1	8.9µM*	x	-20%
S=C(NCc1cccs1)Nc1ccccc1Cl	-2%	x	14µM*
Cc1cccc(C)c1OCCN1C(=O)NC(C)(c2ccccc2)C1=O (stereo not given)	5%	x	x
CCCC(C)NC(=O)c1ccc2[nH]c3c(c2c1)CC(C)CC3 (stereo not given)	16µM*	-3	x
C/C(CC(=O)NCC(C)C)=N\NC(=O)COc1cc(C)c(Br)cc1Br	u	-4	-13%
Cc1cccc(C)c1NC(=O)/C(=C/c1ccco1)c1ccccc1	u	2	-10%
N#CC1=C2SCN(Cc3ccccc3)CN2C(=O)CC1c1ccccc1F (stereo not given)	10µM*	-4	28µM*
CCO/N=C(/c1nonc1N)N1CCN(c2ccc([N+](=O)[O-])cc2)CC1	11µM*	3	-14%
COC(=O)[C@@H](NC(=O)O[C@@H]1C(=O)c2cc(OC)ccc2O[C@H]1c1cccc(OC)c1)C(C)C	-13%	x	-9%
Cn1c(=O)c(CCc2ccccc2)nc2cncnc21	u	x	-11%
COc1ccc(-c2nnn(CC(=O)N(Cc3ccccc3Cl)C(C(=O)NCC3CCCO3)c3ccco3)n2)cc1OC (stereo not given)	8%	5[1.84 µM]	-15%
SMILES	ALDH1A1 inh	IMPase inh	HPGD block
N#C/C(=C\c1ccc(O)c(O)c1)C(=O)NCCc1ccccc1	u	16	25µM*
Cc1cnc(CNc2nc(-c3ccccc3Cl)nc3ccccc23)cn1	14µM*	x	x
CC1CCN(c2nc(Cl)nc(Nc3ccc([N+](=O)[O-])cc3)n2)CC1	16µM*	x	-20%
C=CCOC(=O)[C@H](O)[C@@H](O)C(=O)OCC=C	0%	x	-3%
COCC(C)N=C1NN=C(c2cccs2)C(CC(=O)O)S1 (stereo not given)	13µM*	x	x
O=C1C2C3C=CC([C@@H]2C(=O)N1C1CC1)[C@H]1C(=O)N(C2CC2)C(=O)C31 (stereo not given in full)	u	-5	-6%
CC1CCCN(CCCNC(=O)CCn2nc(-c3ccccc3)ccc2=O)C1 (stereo not given)	22µM*	13	-14%
Cc1nc(CSc2ccccc2)cc(=O)[nH]1	-5%	x	x
O=C(O)c1nn(-c2ccc(Cl)cc2)ccc1=O	-2%	-6	-11%
COc1ccc(CNC(=O)c2cc3c(s2)CN(Cc2ccccc2)C3)cc1	10%	x	x
CCOc1cccc(NC(=O)C2CC(=O)N(C)C(=Nc3cccc(OC)c3)S2)c1 (stereo not given)	x	8	x
C/C(Cn1nc([N+](=O)[O-])cc1C)=N\NC(=O)COc1ccc(Cl)cc1Cl	u	2	-13%
O=c1cc(-c2ccccc2Cl)oc2c([N+](=O)[O-])c(O)cc(O)c12	-11%	x	28µM*
CC(N=C1CC(C)(C)CC(=O)/C1=C(/O)CCCN1C(=O)c2ccccc2C1=O)C(=O)O (stereo not given)	-13%	x	x
COc1ccc(-n2c(N)c(C(=O)NCc3ccco3)c3nc4ccccc4nc32)c(OC)c1	u	-15	u
Cc1nc(C)c(CCNC(=O)c2ccccc2Br)s1	u	1	-30%
Cc1ccc(S(=O)(=O)N2CCCC(C(=O)NCCC(C)C)C2)cc1 (stereo not given)	10%	x	x
CCOC(=O)N1CCC(NC(=O)CC(NS(=O)(=O)c2ccc(C)cc2)c2ccco2)CC1 (stereo not given)	-13%	-1	-3%
COc1cc(NC(=S)NCc2ccco2)cc(OC)c1OC	u	-1	16µM*
CC1=CC(=O)C(C(C)C)=CC1=NC(=O)c1ccc(C)cc1	18µM*	x	x
CCn1cc(CNCc2c(C(=O)N3CCCCC3)nc3c(C)cccn23)cn1	-11%	x	x
Cc1cc(C)cc(NC(=O)c2ccc([N+](=O)[O-])o2)c1	-3%	x	x
CCCn1nnc(NC(=O)c2ccc(Br)cc2)n1	-3%	1	-13%
CC(C)NC(=O)COC(=O)c1cc(Br)ccc1Cl	-5%	3	22µM*
CC1(C)OC(=O)C(=CNc2ccccc2)C(=O)O1	u	2	-18%
SMILES	ALDH1A1 inh	IMPase inh	HPGD block
CCN(C(=O)CN1CCN(S(=O)(=O)c2cc(Cl)ccc2Cl)CC1)c1c(N)n(Cc2ccccc2)c(=O)[nH]c1=O	5%	x	-3%
O=C(O)CCC(=O)NCc1c(Cl)cccc1Sc1ccc(Cl)cc1	12%	x	x
CCN(C#N)c1nc(N(C)C)nc(N(C)C)n1	0%	-14	-5%
Cc1ccc(/C=C2/C(=O)c3ccc(C(=O)O)cc3C2=O)o1	7.1µM*	x	x
Cc1ccc(CNC(=O)COC(=O)C2CCN(S(=O)(=O)c3cccs3)CC2)cc1	-2%	x	x
Cc1cc(=O)n2c(C(=O)Nc3ccc(C(=O)OC(C)C)cc3)c(C(=O)Nc3ccccc3)sc2n1	-14%	x	x
CCOC(=O)c1c(NC(=S)Nc2ccc(C)cc2)sc2c1CCC2	0%	x	-8%
O=c1c(-c2ccc(F)cc2)nc2cnc(Nc3ccccc3)nc2n1C1CC1	5%	x	-7%
Cc1ccc(C2(C)NC(=O)N(CC(=O)NC(=O)NC3CCCC3)C2=O)cc1 (stereo not given)	-7%	-2	-4%
O=C(O)C1CC=CCC1C(=O)Nc1cccc(F)c1 (stereo not given)	28µM*	8	-21%
